PubChem BioAssay AID1159580 (chemical genetic matrix, 2015)
“And” between values parts separate entries of the source, which are not always exact repeats. Equal values may be shown once. In all, about 5,500 compounds went through this assay and about 2,000 (36%) were called active. About 18% were inconclusive and are not listed. No stated cut-off is given here; in the data, active means normalized growth mostly below about 0.91 (no sharp cut-off); inconclusive means no clear call, values can overlap the other calls; inactive means mostly above about 0.92. The list shows a part of the results.

Assay: chemical genetic growth profiling, strain panel (AID 1159580);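 further: tested at 20 µM; growth read once vehicle control cultures reached saturation at 30 °C; 1 = growth at the plate median or of vehicle wells; lower values mean less growth of the strain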
Conditions: S. cerevisiae deletion strains, growth OD

Measured: normalized growth

COC(=O)C1=CO[C@@H](O[C@@H]2O[C@H](CO)[C@@H](O)[C@H](O)[C@H]2O)[C@@H]2[C@@H](C)[C@@H](O)C[C@H]12
inactive: locus YAL013W, strain DEP1, active compounds read low 1 | locus YAL021C, strain ccr4, active compounds read low 0.973 | locus YAL026C, strain drs2, active compounds read low 1.01 | locus YAL030W, strain snc1, active compounds read low 0.996 | locus YBL061C, strain skt5, active compounds read low 0.999 | locus YBR009C, strain hhf1, active compounds read low 0.998 | locus YBR021W, strain FUR4, active compounds read low 1.02 | locus YBR023C, strain chs3, active compounds read low 0.994 | locus YBR171W, strain sec66, active compounds read low 1 | locus YBR229C, strain ROT2, active compounds read low 1.01 | locus YBR231C, strain swc5, active compounds read low 1.01 | locus YBR279W, strain paf1, active compounds read low 0.989 | locus YCL011C, strain gbp2, active compounds read low 0.997 | locus YCL016C, strain dcc1, active compounds read low 0.979 | locus YCL029C, strain bik1, active compounds read low 0.989 | locus YCL061C, strain MRC1, active compounds read low 0.973 | locus YCL069W, strain vba3, active compounds read low 0.999 | locus YCR088W, strain abp1, active compounds read low 0.998 | locus YDL005C, strain med2, active compounds read low 0.989 | locus YDL035C, strain GPR1, active compounds read low 1.02 | locus YDL040C, strain nat1, active compounds read low 1 | locus YDL074C, strain BRE1, active compounds read low 1 | locus YDL101C, strain DUN1, active compounds read low 0.996 | locus YDL134C, strain PPH21, active compounds read low 1.08 | locus YDL185W, strain tfp1, active compounds read low 0.967 | locus YDL192W, strain arf1, active compounds read low 1 | locus YDR001C, strain nth1, active compounds read low 1 | locus YDR069C, strain doa4, active compounds read low 0.998 | locus YDR101C, strain arx1, active compounds read low 0.977 | locus YDR137W, strain rgp1, active compounds read low 1 | locus YDR150W, strain NUM1, active compounds read low 0.993 | locus YDR159W, strain sac3, active compounds read low 0.998 | locus YDR162C, strain NBP2, active compounds read low 1.01 | locus YDR195W, strain ref2 0.989 | locus YDR297W, strain sur2, active compounds read low 0.996 | locus YDR318W, strain mcm21, active compounds read low 1.01 | locus YDR334W, strain swr1, active compounds read low 1.01 | locus YDR335W, strain msn5, active compounds read low 0.995 | locus YDR388W, active compounds read low 0.995 | locus YDR392W, strain spt3, active compounds read low 0.891 | locus YDR502C, strain sam2, active compounds read low 1.01 | locus YEL003W, strain gim4, active compounds read low 1.02 | locus YEL037C, strain rad23, active compounds read low 1.01 | locus YEL061C, strain CIN8 (second series), active compounds read low 1 | locus YEL061C, strain CIN8, active compounds read low 1.01 | locus YER015W, strain faa2, active compounds read low 0.995 | locus YER016W, strain bim1, active compounds read low 0.999 | locus YER110C, active compounds read low 0.976 | locus YER111C, strain swi4, active compounds read low 0.991 | locus YER155C, strain BEM2 (second series), active compounds read low 0.986 | locus YER155C, strain BEM2, active compounds read low 0.997 | locus YER167W, strain BCK2, active compounds read low 1 | locus YFR010W, strain ubp6, active compounds read low 1 | locus YGL078C, strain dbp3, active compounds read low 0.989 | locus YGL086W, strain mad1, active compounds read low 0.943 | locus YGL167C, strain pmr1, active compounds read low 1.01 | locus YGL173C, strain kem1, active compounds read low 1.02 | locus YGL227W, strain vid30, active compounds read low 0.994 | locus YGL240W, strain doc1, active compounds read low 0.987 | locus YGL248W, strain PDE1, active compounds read low 1.02 | locus YGL253W, strain hxk2, active compounds read low 1.01 | locus YGR078C, strain PAC10, active compounds read low 1 | locus YGR135W, strain pre9, active compounds read low 1 | locus YGR229C, strain SMI1, active compounds read low 1.03 | locus YGR252W, strain gcn5, active compounds read low 1.14 | locus YHR013C, strain ard1, active compounds read low 1.03 | locus YHR027C, strain rpn1, active compounds read low 1 | locus YHR030C, strain SLT2, active compounds read low 0.992 and 1.04 | locus YHR079C, strain IRE1 (second series), active compounds read low 0.979 | locus YHR079C, strain IRE1, active compounds read low 1.06 | locus YHR094C, strain hxt1, active compounds read low 0.998 | locus YHR129C, strain ARP1, active compounds read low 1 | locus YHR142W, strain chs7, active compounds read low 1 | locus YHR200W, strain rpn10, active compounds read low 0.979 | locus YIL066C, strain RNR3, active compounds read low 1.01 | locus YIL073C, strain SPO22, active compounds read low 0.986 | locus YIL125W, strain kgd1, active compounds read low 0.985 | locus YIR030C, strain dcg1, active compounds read low 0.996 | locus YJL092W, strain hpr5, active compounds read low 1 | locus YJL095W, strain BCK1 (second series), active compounds read low 1 | locus YJL095W, strain BCK1, active compounds read low 1.04 and 1 | locus YJL115W, strain asf1, active compounds read low 0.999 | locus YJL129C, strain trk1, active compounds read low 0.986 | locus YJL134W, strain LCB3, active compounds read low 1 | locus YJL154C, strain vps35, active compounds read low 1.01 | locus YJL164C, strain tpk1, active compounds read low 1 | locus YJL166W, strain qcr8, active compounds read low 0.972 | locus YJL168C, strain set2, active compounds read low 0.978 | locus YJL187C, strain SWE1 (second series), active compounds read low 1 | locus YJL187C, strain SWE1, active compounds read low 1 | locus YJR043C, strain POL32, active compounds read low 1.01 | locus YJR066W, strain TOR1, active compounds read low 1.01 | locus YJR075W, strain HOC1, active compounds read low 0.995 | locus YKL009W, strain mrt4, active compounds read low 1.01 | locus YKL068W, active compounds read low 0.987 | locus YKL085W, strain MDH1 (second series), active compounds read low 0.978 | locus YKL085W, strain MDH1, active compounds read low 0.978 | locus YKL160W, strain elf1, active compounds read low 0.961 | locus YKL190W, strain CNB1, active compounds read low 1 | locus YKR001C, strain vps1, active compounds read low 0.999 | locus YKR026C, strain gcn3, active compounds read low 0.997 | locus YKR091W, strain srl3, active compounds read low 0.992 | locus YLL001W, strain dnm1, active compounds read low 0.973 | locus YLL026W, active compounds read low 1 | locus YLL041C, strain sdh2, active compounds read low 0.994 | locus YLR027C, strain aat2, active compounds read low 0.994 | locus YLR039C, strain RIC1, active compounds read low 1.05 | locus YLR058C, strain SHM2, active compounds read low 1.01 | locus YLR102C, strain apc9, active compounds read low 0.984 | locus YLR113W, strain HOG1, active compounds read low 0.991 | locus YLR221C, strain rsa3, active compounds read low 0.971 | locus YLR258W, strain gsy2, active compounds read low 0.981 | locus YLR262C, strain YPT6 (second series), active compounds read low 0.985 | locus YLR262C, strain YPT6, active compounds read low 1.08 | locus YLR268W, strain sec22, active compounds read low 0.968 | locus YLR320W, strain mms22, active compounds read low 0.964 | locus YLR330W, strain CHS5, active compounds read low 0.984 | locus YLR342W, strain FKS1 (second series), active compounds read low 1.04 | locus YLR342W, strain FKS1, active compounds read low 0.995 | locus YLR357W, strain rsc2, active compounds read low 0.986 | locus YLR370C, strain arc18, active compounds read low 0.992 | locus YLR371W, strain rom2, active compounds read low 0.973 | locus YLR384C, strain iki3, active compounds read low 1 | locus YLR418C, strain cdc73, active compounds read low 1.04 | locus YML016C, strain PPZ1, active compounds read low 0.997 | locus YML032C, strain rad52, active compounds read low 1.03 | locus YML120C, strain ndi1, active compounds read low 0.99 | locus YML124C, strain tub3, active compounds read low 0.988 | locus YMR058W, strain fet3, active compounds read low 1 | locus YMR078C, strain ctf18, active compounds read low 0.954 | locus YMR125W, strain sto1, active compounds read low 0.97 | locus YMR129W, active compounds read low 1.01 | locus YMR205C, strain PFK2, active compounds read low 0.952 | locus YMR223W, strain ubp8, active compounds read low 1.01 | locus YMR231W, strain pep5, active compounds read low 1 | locus YMR263W, strain SAP30, active compounds read low 0.996 | locus YMR307W, strain GAS1, active compounds read low 1.18 | locus YNL067W, strain RPL9B, active compounds read low 1 | locus YNL071W, strain lat1, active compounds read low 1 | locus YNL183C, strain NPR1, active compounds read low 1 | locus YNL209W, strain ssb2, active compounds read low 1 | locus YNL233W, strain BNI4, active compounds read low 1 | locus YNL248C, strain rpa49, active compounds read low 0.982 | locus YNL250W, strain rad50, active compounds read low 0.939 | locus YNL271C, strain bni1, active compounds read low 0.989 | locus YNL298W, strain CLA4, active compounds read low 1 | locus YNL307C, strain MCK1, active compounds read low 0.979 | locus YNL322C, strain KRE1 (second series), active compounds read low 0.989 | locus YNR049C, strain mso1, active compounds read low 0.997 | locus YNR052C, strain pop2, active compounds read low 0.997 | locus YOL012C, strain htz1 1.13 | locus YOL147C, strain pex11, active compounds read low 0.988 | locus YOR001W, strain rrp6, active compounds read low 1 | locus YOR061W, strain CKA2, active compounds read low 1.01 | locus YOR069W, strain VPS5, active compounds read low 0.995 | locus YOR070C, strain gyp1, active compounds read low 0.999 | locus YOR080W, strain dia2, active compounds read low 0.997 | locus YOR083W, strain WHI5, active compounds read low 0.958 | locus YOR106W, strain vam3, active compounds read low 0.989 | locus YOR136W, strain idh2, active compounds read low 0.991 | locus YOR144C, strain elg1, active compounds read low 0.993 | locus YOR184W, strain ser1, active compounds read low 1 | locus YOR231W, strain MKK1, active compounds read low 1.03 | locus YOR265W, strain rbl2, active compounds read low 0.999 | locus YOR270C, strain vph1, active compounds read low 1.02 | locus YOR290C, strain snf2, active compounds read low 0.98 | locus YOR316C, strain cot1, active compounds read low 0.996 | locus YPL051W, strain arl3, active compounds read low 0.977 | locus YPL055C, strain LGE1, active compounds read low 1.01 | locus YPL078C, strain atp4, active compounds read low 0.965 | locus YPL106C, strain sse1, active compounds read low 0.948 | locus YPL240C, strain hsp82, active compounds read low 0.996 | locus YPL256C, strain CLN2, active compounds read low 1.05 | locus YPR119W, strain clb2, active compounds read low 0.981 | locus YPR141C, strain kar3, active compounds read low 0.977 | locus YPR163C, strain tif3, active compounds read low 0.984 | locus YPR167C, strain met16, active compounds read low 0.995 | strain wtn01, active compounds read low 0.948
